# This is a sample that favours compounds with a hit; in the whole collection about 0.97% have one here.
# PI4K2A block = blocks human PI4K2A kinase activity; activity change, negative = inhibition, % at 76.9 µM; Q9BTU6; 420,000 compounds, 0.13% hits; purified PI4K2A, ADP-Glo luminescence, 1 h; stronger effect = lower value; in the data active = activity change below about -50%; inconclusive = mostly about -30% to -49%;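 also: -100% = wells without enzyme as full effect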
# Target sequence (Q9BTU6 whole entry, looked up): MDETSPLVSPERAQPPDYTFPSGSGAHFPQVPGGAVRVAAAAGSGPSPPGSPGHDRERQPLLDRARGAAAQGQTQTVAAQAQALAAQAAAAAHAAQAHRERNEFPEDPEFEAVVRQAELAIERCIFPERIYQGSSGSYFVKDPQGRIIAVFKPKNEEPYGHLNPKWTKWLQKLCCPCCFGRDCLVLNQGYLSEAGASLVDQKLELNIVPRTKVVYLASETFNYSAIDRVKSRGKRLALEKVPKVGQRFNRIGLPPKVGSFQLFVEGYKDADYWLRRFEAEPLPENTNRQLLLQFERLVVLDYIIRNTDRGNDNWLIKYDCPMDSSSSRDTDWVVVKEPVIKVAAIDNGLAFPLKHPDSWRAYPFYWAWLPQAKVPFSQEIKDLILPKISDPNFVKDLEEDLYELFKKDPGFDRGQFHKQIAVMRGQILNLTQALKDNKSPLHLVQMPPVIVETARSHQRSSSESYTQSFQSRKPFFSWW
#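 PI4K2A activity was measured by ADP-Glo luminescence: enzyme (4 ug/mL stock) and phosphatidylinositol (1.2 mM stock) in Tris pH 7.5/MgCl2/EGTA/Triton X-100 buffer were reacted with ATP (300 microM stock) for one hour at ambient temperature.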
# CtBP-E1A inh = inhibitors of CtBP/E1A interaction | 340,000 compounds, 0.49% hits | AID 651724 | activity change, % (test concentration not listed) | AlphaScreen GST-E1A/His-CtBP binding, 1536-well; stronger effect = lower value
#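 Protein mix (5X: 125 nM each GST-E1A, His-CtBP) was incubated with pinned compound 2 h at 37 deg C in dark, in 50 mM Tris pH 8.0 buffer with 300 mM NaCl. Glutathione donor and nickel acceptor beads followed; AlphaScreen signal read after 1 h.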
# CCT modulator = cytosolic chaperonin activity modulation. 360,000 compounds, 0.3% hits. activity change, % (no concentration beside the values), hits read low. purified chaperonin ATPase assay, HTRF ADP detection, 30 min; in the data active = activity change below about -30%
#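 We incubate TRiC, 40 or 20 nM final, with library compounds at 76 uM and 10 uM ATP for 30 min at 37 °C. ADP formed is detected with Transcreener HTRF reagents after 30 min at room temperature.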
# Eya2 phos inh = blocks the phosphatase activity of human Eya2. O00167. recombinant Eya2, OMFP fluorescence dephosphorylation (OMFP is methylfluorescein phosphate). Potency, µM (top dose mostly 76.9 µM), without a hit: top-dose activity, negative = inhibition, actives largely listed as inhibitors. 330,000 compounds, 0.006% hits. AID 488837; active = well fitted inhibition curve with a large enough effect; inconclusive = small, poorly fitted or top-dose-only effect, or effect the other way; also: potency is read from the fitted curve at half-maximal effect
#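 Eya2 (0.2 uM) preincubated 10 min at ambient with compound, then OMFP substrate added at 50 uM; 10 min reaction in 50 mM HEPES pH 7.5, 50 mM NaCl, 5 uM MgCl2, 0.05% BSA, 1 mM DTT. Fluorescence read at Ex 485/Em 525 nm.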
# Six1-Eya2 blk = inhibitors of human Six1/Eya2 interaction. AlphaScreen GST-Six1/His-Eya2 binding, biochemical; stronger effect = lower value. activity change, % (concentration not given with the values). 360,000 compounds, 0.56% hits. AID 651725
#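 Compounds are tested against tagged Six1 and Eya2 proteins bridged by glutathione donor and nickel acceptor beads; after a one-hour incubation at 37 °C without light, AlphaScreen emission is recorded.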
# * hit, by the source's call; ? = inconclusive; nt = no result given; ! = not confirmed by another sample. Rule as the data show it, unless noted: active = activity change below about -65%; inconclusive = mostly about -30% to -63%; inactive = weaker than that. Unless noted, % is scaled to controls: 0 for no effect and ±100 for the full control effect.
SMILES,PI4K2A block,CtBP-E1A inh,CCT modulator,Eya2 phos inh,Six1-Eya2 blk
CC(C)=CCC[C@@](C)(O)[C@H]1CC=C(C)CC1,4,nt,nt,nt,nt
Cn1c(=O)oc2cc(S(=O)(=O)N3CCN(CCO)CC3)ccc21,-3,nt,nt,nt,nt
Cc1ccc(Nc2nc(-c3sc(N)nc3C)cs2)cc1,-13,nt,-1,-16%,-2
Cc1ccc(NC2=CC(=O)C(=O)c3ccccc32)cc1,-66*,?,-9,-22%,-20
COC(=O)[C@]12C[C@H](CC(=O)NCc3cccc(C(F)(F)F)c3)C(=O)N(Cc3ccco3)C1=C[C@H](C(C)(C)C)O[C@@H]2C,1,nt,nt,nt,nt
Cc1ccc(C2(C)NC(=O)N(CC(=O)Nc3nc(-c4ccccn4)cs3)C2=O)cc1 (configuration not stated),-21,?,-2,-3%,-92*
CC(C)(C)C1CCC(CC2=C(O)c3ccccc3C(=O)C2=O)CC1 (configuration not stated),-2,nt,nt,nt,nt
O=C(N/N=C/c1ccccn1)c1ccc(Br)o1,-3,-75*,-2,1%,-66*
CCOc1ccc(N(CC)C(=O)Cn2cnc3sc(C)c(S(=O)(=O)N4CCN(c5ncccn5)CC4)c3c2=O)cc1,3,nt,nt,nt,nt
CCCC(CCC)(C(=O)OCC)C(=O)OCC,-5,nt,nt,nt,nt
COCCCNC(=O)Cn1c(=O)n(-c2ccccc2)c(=O)c2c1c1cc(OC)ccc1n2C,1,nt,nt,nt,nt
CCOc1ccc(S(=O)(=O)NC(Cc2cnc[nH]2)C(=O)O)cc1 (configuration not stated),3,0,0,-23%,-11
CCCC1(C)C(C#N)(C#N)C1(C#N)C#N,-3,nt,nt,-7%,nt
CCc1cc(C(=O)Nc2nc(-c3ccccn3)cs2)sc1C,-7,-67*,-2,6%,?
O=C(O)COc1ccccc1/C=N/NC(=O)c1cc(-c2ccc(F)cc2)nc2ccccc12,2,?,-4,-11%,-72*
O=C(Oc1cccc2cccnc12)c1ccc(N2C(=O)C3C4CCC(C4)C3C2=O)cc1 (configuration not stated),-2,?,-1,-4%,-89*
CCCCNC(=O)C1CCC(Cn2c(=O)c3sccc3n(Cc3ccccc3)c2=O)CC1 (configuration not stated),-1,nt,nt,nt,nt
c1ccc(CSc2ccc(-c3ccccn3)nn2)nc1,-11,-94*,-1,1%,-93*
CCOc1c2ccc(C(=O)NCc3ccc(OC(F)(F)F)cc3)cc2nn1CC,4,nt,-59*,5%,1
COc1cccc(/C=N/NC(=O)C(=O)NCc2cccnc2)c1O,0,-92*,-1,12%,-89*
CSc1cccc(NC(=O)CC(c2ccc(F)cc2)N2Cc3ccccc3C2=O)c1 (configuration not stated),-6,nt,nt,nt,nt
Cc1ccc(C2=CCN(C)C(=O)N2c2ccc(Br)cc2)cc1,0,nt,nt,nt,nt
O=C(Nc1nc2n(n1)C(c1ccc(F)cc1)C=C(c1ccc(Cl)cc1)N2)c1ccc([N+](=O)[O-])cc1 (configuration not stated),0,nt,nt,nt,nt
CC(=O)N1N=C(c2ccccc2OC(=O)/C=C/c2ccccc2)CC1c1ccccc1 (configuration not stated),1,-80*,-4,14%,?
Oc1ccc(C=NNC(=S)Nc2ccc(F)cc2)c(O)c1,4,-93*,0,nt,-80*
SMILES,PI4K2A block,CtBP-E1A inh,CCT modulator,Eya2 phos inh,Six1-Eya2 blk
Nc1ccccc1-c1ccccc1N,0,6,-5,-6%,-3
NNC(=O)c1ccc2nc(-c3ccc(Br)cc3)cn2c1,-14,-2,-13,-19%,-13
O=C(CNC(=O)c1ccco1)Nc1ccc(F)cc1,3,-96*,-1,10%,2
Cc1nnnn1/C(=C\c1ccccc1)C(=O)OCC(=O)N(C)C1CCS(=O)(=O)C1 (configuration not stated),-1,-3,-3,3%,2
CCOC(=O)N1CCN(CCC(=O)Nc2cccc(Br)c2)CC1,1,-1,-96*!,24%,3
CC1Cc2cc(S(=O)(=O)CCC(=O)Nc3ccc(OC(F)(F)F)cc3)ccc2N1C(=O)C1CC1 (configuration not stated),-9,nt,nt,nt,nt
Clc1ccc(-c2cccc3nccn23)c(Cl)c1,1,2,-77*,nt,3
CCc1cccc(NC(=O)C2CCCN(S(=O)(=O)c3c(C)[nH]c(=O)[nH]c3=O)C2)c1 (configuration not stated),1,-2,-41*,nt,6
CCCCOc1ccc(NC(=O)c2cc(F)c(F)cc2Cl)cc1,0,-12,1,-3%,12
COc1ccc(/C=N/NC(=O)CN(Cc2ccccc2)S(=O)(=O)c2ccc3c(c2)OCCO3)cc1,-2,-4,0,-8%,-65*
O=C(CNCc1ccccn1)Nc1cc(S(=O)(=O)N2CCCCC2)ccc1Cl,3,-88*,-1,1%,-86*
Cc1cccc(C(=O)N2CCCC(Nc3ccc(C)c(C)c3)C2)n1 (configuration not stated),-1,6,1,-5%,6
O=C(Nc1nnc(S(=O)(=O)N2CCN(c3ccc(F)cc3)CC2)s1)c1ccc(Cl)cc1,3,nt,nt,nt,nt
CCc1sc2nc(SCC(=O)Nc3cc(C)on3)n(-c3cccc(OC)c3)c(=O)c2c1C,1,-19,-36*,-5%,10
Cc1cccc(C)c1Nc1c(-c2ccccn2)nc2ccccn12,2,nt,1,-27%,-84*
CCC[C@H]1[C@@H](NC(=O)c2ccc(OC)cc2)CC[C@@]23CCCN2C(=O)CCC[C@@H]13,0,nt,nt,nt,nt
Nc1ncnc(N)c1N=Nc1ccccc1,4,-22,-1,-17%,-5
CC(=O)Nc1ccc(S(=O)(=O)NC2=C(N3CCN(c4ccc(F)cc4)CC3)C(=O)c3ccccc3C2=O)cc1,-27,-78*,-2,4%,-79*
COCCN1CSC(=S)N(Cc2ccco2)C1,-5,-5,0,2%,-1
COc1ccc(C2C=C(c3ccccc3)Nc3nc(NC(=O)/C=C/c4ccc(F)cc4)nn32)cc1 (configuration not stated),1,nt,nt,nt,nt
O=C(CCOCCOCCOCCOCCC(=O)Nc1c(I)cc(I)c(C(=O)O)c1I)Nc1c(I)cc(I)c(C(=O)O)c1I,-6,nt,nt,nt,nt
Cc1c2cnn(CC(=O)NC(C)C)c(=O)c2c(C)n1Cc1ccccc1Cl,-1,nt,nt,nt,nt
O=C(NC(=S)Nc1ccc(N2CCCCC2)cc1)c1cccs1,-11,?,-3,-10%,-67*
CCCN(CC1CC1)C(=O)c1oc(=O)c2ccccc2c1-c1ccc(C)cc1,5,nt,nt,nt,nt
COCc1cc(C)nc(OCC(=O)N/N=C/c2cccc(OC)c2)c1C#N,-1,6,-1,-30%,-2
CC(=O)c1cccc(Nc2nc(-c3sc(N)nc3C)cs2)c1,-15,-77*,-1,1%,?
CCn1c2ccc(C)cc2c2n[nH]c(=S)nc21,-2,-88*,0,9%,-75*
